Measurements reported in the supplement of paper PMC10849652.
Of roughly 8,800 targets only a part is listed; those with a hit were picked by preference. About 0.5% of all pairs of compound and target were hits.

How the values were obtained:
Assay in all cases: log2 fold change, soluble protein after heating vs DMSO (PISA); higher = thermal stabilisation; K562 lysate, 10 uM; active = over 0.2 and 3.5 SD of the protein, either way, in both replicates (recomputed)
nilotinib = compound: Cc1cn(-c2cc(NC(=O)c3ccc(C)c(Nc4nccc(-c5cccnc5)n4)c3)cc(C(F)(F)F)c2)cn1 [nilotinib]
How it was run: (§1)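 To prepare the extract, K562 pellets were dounce-homogenised in PBS pH 7.4 with 1 mM MgCl2, giving crude material at 1 mg/mL protein. This was treated with 10 μM compound for 30 min, then heated in aliquots for 3 min over 48°C-58°C before pooling and addition of NP-40 to 0.5% at 4°C. Centrifugation at 21,000xg for 90 min left soluble protein in the supernatant, which TMTpro 16plex LC-MS/MS quantified with equalised channel sums. Results are log-two fold changes in thermal stability compared with solvent controls, from duplicates.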

[1] = compound: Cc1nc(Nc2n[nH]c3c2CN(C(=O)N[C@H](CN(C)C)c2ccccc2)C3(C)C)c2sccc2n1
How it was run: as §1

dasatinib = compound: Cc1nc(Nc2ncc(C(=O)Nc3c(C)cccc3Cl)s2)cc(N2CCN(CCO)CC2)n1 [dasatinib]
How it was run: as §1

[2] = compound: Cc1ncc(-c2ccnc(Nc3ccc(S(C)(=O)=O)cc3)n2)n1C(C)C
How it was run: as §1

[3] = compound: Cn1cc(-c2ccc3c(c2)CCN3C(=O)Cc2cccc(C(F)(F)F)c2)c2c(N)ncnc21
How it was run: as §1

quisinostat = compound: Cn1cc(CNCC2CCN(c3ncc(C(=O)NO)cn3)CC2)c2ccccc21 [quisinostat]
How it was run: as §1

tipifarnib = compound: Cn1cncc1[C@@](N)(c1ccc(Cl)cc1)c1ccc2c(c1)c(-c1cccc(Cl)c1)cc(=O)n2C [tipifarnib]
How it was run: as §1

[4] = compound: NC(=O)Nc1cc(-c2cccc(F)c2)sc1C(=O)N[C@H]1CCCNC1
How it was run: as §1

[5] = compound: NC(=O)c1cnc(N[C@@H]2CCCC[C@@H]2N)nc1Nc1cccc(-n2nccn2)c1
How it was run: as §1

[6] = compound: NC1(c2ccc(-c3nc4ccn5c(=O)[nH]nc5c4cc3-c3ccccc3)cc2)CCC1
How it was run: as §1

[7] = compound: NCC(=O)Nc1ccc(-n2nc(C(F)(F)F)cc2-c2ccc3c(ccc4ccccc43)c2)cc1
How it was run: as §1

vorinostat = compound: O=C(CCCCCCC(=O)Nc1ccccc1)NO [vorinostat]
How it was run: as §1

silmitasertib = compound: O=C(O)c1ccc2c(c1)nc(Nc1cccc(Cl)c1)c1ccncc12 [silmitasertib]
How it was run: as §1

[8] = compound: O=C1NC(=O)C(c2cnc3ccccn23)=C1c1cn2c3c(cc(F)cc13)CN(C(=O)N1CCCCC1)CC2
How it was run: as §1

entospletinib = compound: c1cn2cc(-c3ccc4cn[nH]c4c3)nc(Nc3ccc(N4CCOCC4)cc3)c2n1 [entospletinib]
How it was run: as §1

Measured: log2 fold change

AP3D1 isoform 5 (UniProt O14617)
Sequence of UniProt O14617 (O14617 whole entry, looked up): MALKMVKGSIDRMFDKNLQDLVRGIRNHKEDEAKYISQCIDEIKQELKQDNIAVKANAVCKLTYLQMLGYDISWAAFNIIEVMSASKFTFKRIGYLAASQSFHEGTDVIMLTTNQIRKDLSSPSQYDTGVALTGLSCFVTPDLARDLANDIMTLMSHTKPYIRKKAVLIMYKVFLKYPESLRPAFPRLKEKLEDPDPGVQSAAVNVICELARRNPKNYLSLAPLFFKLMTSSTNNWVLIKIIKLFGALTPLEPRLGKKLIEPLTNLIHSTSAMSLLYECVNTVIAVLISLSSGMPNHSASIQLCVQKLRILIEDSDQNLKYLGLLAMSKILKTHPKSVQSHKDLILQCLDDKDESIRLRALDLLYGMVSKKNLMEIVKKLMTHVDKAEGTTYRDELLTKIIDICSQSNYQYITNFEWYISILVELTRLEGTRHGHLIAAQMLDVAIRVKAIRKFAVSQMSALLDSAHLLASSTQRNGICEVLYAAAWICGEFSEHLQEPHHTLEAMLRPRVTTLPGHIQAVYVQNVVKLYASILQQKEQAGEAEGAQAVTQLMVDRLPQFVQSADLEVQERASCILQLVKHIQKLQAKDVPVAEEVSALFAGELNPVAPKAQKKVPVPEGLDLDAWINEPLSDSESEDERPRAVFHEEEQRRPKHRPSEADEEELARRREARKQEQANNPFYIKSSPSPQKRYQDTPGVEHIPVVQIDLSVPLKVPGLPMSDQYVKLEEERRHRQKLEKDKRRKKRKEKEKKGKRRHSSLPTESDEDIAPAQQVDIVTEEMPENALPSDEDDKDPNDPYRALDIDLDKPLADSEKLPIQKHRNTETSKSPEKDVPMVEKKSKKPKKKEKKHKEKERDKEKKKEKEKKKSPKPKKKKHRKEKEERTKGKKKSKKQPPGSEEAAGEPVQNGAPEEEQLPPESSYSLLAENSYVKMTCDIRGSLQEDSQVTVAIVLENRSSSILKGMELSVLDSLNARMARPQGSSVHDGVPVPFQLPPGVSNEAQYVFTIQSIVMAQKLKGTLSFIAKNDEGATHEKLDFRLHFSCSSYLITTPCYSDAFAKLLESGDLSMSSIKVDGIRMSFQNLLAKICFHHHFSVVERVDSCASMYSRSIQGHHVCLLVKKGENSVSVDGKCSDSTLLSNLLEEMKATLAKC
inactive: nilotinib -0.001 | [1] 0.018 | dasatinib -0.043 | [2] 0.002 | [3] 0.003 | quisinostat -0.002 | tipifarnib -0.002 | [4] 0.016 | [5] -0.007 | [6] 0.03 | [7] -0.001 | vorinostat -0.015 | silmitasertib -0.003 | [8] 0.012 | entospletinib 0.006

ALDH6A1 (UniProt Q02252)
Sequence of UniProt Q02252 (Q02252 whole entry, looked up): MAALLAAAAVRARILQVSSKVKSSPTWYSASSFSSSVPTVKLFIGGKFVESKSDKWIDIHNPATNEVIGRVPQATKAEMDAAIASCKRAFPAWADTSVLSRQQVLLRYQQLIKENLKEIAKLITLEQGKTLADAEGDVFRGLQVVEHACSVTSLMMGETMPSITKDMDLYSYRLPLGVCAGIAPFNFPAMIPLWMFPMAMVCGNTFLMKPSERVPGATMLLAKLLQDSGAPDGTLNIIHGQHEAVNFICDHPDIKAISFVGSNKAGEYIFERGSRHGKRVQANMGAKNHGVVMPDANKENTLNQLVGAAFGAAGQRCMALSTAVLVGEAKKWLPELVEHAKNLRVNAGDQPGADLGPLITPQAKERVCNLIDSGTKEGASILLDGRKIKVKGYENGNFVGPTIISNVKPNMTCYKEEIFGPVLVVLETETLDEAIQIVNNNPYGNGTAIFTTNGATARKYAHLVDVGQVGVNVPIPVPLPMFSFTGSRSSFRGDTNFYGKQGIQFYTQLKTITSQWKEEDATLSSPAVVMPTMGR
inactive: nilotinib -0.053 | [1] 0.161 | dasatinib -0.144 | [2] -0.022 | [3] 0.06 | quisinostat -0.027 | tipifarnib -0.026 | [4] 0.018 | [5] -0.038 | [6] -0.013 | [7] -0.041 | vorinostat -0.046 | silmitasertib 0.042 | [8] 0.096 | entospletinib 0.035

AKT2 (UniProt P31751)
Sequence of UniProt P31751 (P31751 whole entry, looked up): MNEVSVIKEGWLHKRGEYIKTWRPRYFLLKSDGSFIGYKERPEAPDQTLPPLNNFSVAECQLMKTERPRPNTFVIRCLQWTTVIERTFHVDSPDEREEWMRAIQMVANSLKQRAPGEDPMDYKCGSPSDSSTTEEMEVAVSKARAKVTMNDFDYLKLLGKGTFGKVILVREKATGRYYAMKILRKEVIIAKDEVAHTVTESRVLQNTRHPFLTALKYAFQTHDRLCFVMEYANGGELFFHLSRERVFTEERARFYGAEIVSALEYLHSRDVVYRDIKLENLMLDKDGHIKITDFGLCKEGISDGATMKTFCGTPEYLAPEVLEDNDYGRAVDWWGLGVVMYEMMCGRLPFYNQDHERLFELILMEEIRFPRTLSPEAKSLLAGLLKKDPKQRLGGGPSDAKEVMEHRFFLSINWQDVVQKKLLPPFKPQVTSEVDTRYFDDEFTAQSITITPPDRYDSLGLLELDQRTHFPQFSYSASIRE
active: [6] 0.559
inactive: nilotinib -0.013 | [1] -0.004 | dasatinib 0.003 | [2] -0.008 | [3] 0.005 | quisinostat 0.001 | tipifarnib 0.017 | [4] 0.019 | [5] -0.015 | [7] -0.021 | vorinostat -0.175 | silmitasertib 0.011 | [8] -0.019 | entospletinib 0.008

ABHD12 isoform 2 (UniProt Q8N2K0)
Sequence of UniProt Q8N2K0 (Q8N2K0 whole entry, looked up): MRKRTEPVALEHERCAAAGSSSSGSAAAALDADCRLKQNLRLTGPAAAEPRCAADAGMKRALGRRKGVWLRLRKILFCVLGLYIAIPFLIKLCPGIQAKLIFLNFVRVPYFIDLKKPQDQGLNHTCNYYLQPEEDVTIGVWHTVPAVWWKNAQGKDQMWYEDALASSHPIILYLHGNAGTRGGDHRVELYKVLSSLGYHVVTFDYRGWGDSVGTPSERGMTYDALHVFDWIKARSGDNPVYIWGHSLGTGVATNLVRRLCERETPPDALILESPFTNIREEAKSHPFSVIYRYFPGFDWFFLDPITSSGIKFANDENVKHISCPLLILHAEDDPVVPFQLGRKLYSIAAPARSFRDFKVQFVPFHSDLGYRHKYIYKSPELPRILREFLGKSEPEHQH
active: vorinostat 0.392
inactive: nilotinib 0.005 | [1] -0.004 | dasatinib 0.028 | [2] 0.058 | [3] -0.068 | quisinostat 0.044 | tipifarnib -0.077 | [4] -0.025 | [5] -0.02 | [6] 0.019 | [7] -0.003 | silmitasertib -0.026 | [8] -0.023 | entospletinib -0.023

AHCYL1 (UniProt O43865)
Sequence of UniProt O43865 (O43865 whole entry, looked up): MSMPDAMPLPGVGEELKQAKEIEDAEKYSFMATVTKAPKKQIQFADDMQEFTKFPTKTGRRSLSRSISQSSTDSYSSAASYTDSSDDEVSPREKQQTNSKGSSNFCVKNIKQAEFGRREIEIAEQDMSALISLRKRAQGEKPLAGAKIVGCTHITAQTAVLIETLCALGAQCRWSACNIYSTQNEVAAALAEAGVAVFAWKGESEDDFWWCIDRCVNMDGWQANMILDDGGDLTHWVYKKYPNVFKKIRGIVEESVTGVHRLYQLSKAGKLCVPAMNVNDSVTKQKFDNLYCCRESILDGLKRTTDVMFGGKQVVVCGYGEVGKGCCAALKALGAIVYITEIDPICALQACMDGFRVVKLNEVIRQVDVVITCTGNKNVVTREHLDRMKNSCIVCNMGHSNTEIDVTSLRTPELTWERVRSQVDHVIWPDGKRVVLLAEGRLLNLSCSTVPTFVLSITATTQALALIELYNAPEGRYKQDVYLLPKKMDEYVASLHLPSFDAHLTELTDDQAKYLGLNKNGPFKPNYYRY
active: vorinostat -0.287
inactive: nilotinib -0.077 | [1] -0.011 | dasatinib -0.015 | [2] 0.021 | [3] 0.02 | quisinostat -0.079 | tipifarnib -0.001 | [4] 0.066 | [5] -0.005 | [6] -0.087 | [7] 0.021 | silmitasertib -0.021 | [8] 0.045 | entospletinib -0.03

ALKBH4 (UniProt Q9NXW9)
Sequence of UniProt Q9NXW9 (Q9NXW9 whole entry, looked up): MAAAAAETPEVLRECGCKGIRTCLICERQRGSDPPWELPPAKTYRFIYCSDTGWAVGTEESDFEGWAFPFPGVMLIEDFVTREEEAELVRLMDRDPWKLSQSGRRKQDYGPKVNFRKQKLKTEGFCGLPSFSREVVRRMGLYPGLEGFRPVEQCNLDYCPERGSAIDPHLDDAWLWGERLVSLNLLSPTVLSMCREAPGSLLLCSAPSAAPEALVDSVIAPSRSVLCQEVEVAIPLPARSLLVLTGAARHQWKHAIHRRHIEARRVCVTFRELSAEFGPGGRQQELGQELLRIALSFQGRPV
inactive: nilotinib -0.053 | [1] -0.05 | dasatinib -0.028 | [2] -0.008 | [3] 0.007 | quisinostat -0.01 | tipifarnib 0.023 | [4] 0.023 | [5] -0.013 | [6] 0.047 | [7] 0.061 | silmitasertib -0.032 | [8] -0.088 | entospletinib -0.012
active: vorinostat 0.264

AK1 (UniProt P00568)
Sequence of UniProt P00568 (P00568 whole entry, looked up): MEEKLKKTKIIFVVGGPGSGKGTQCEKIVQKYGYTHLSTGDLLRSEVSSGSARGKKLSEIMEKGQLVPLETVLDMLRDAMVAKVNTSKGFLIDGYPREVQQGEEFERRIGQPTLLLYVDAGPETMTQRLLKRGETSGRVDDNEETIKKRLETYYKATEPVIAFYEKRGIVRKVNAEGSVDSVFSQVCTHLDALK
inactive: nilotinib 0.023 | [1] 0.008 | dasatinib -0.038 | [2] 0.015 | [3] 0.011 | quisinostat 0.118 | tipifarnib 0.056 | [4] 0.004 | [5] 0.003 | [6] 0.009 | [7] 0.005 | vorinostat 0.075 | silmitasertib 0.001 | [8] -0.001 | entospletinib 0.022

AIMP2 (UniProt Q13155)
Sequence of UniProt Q13155 (Q13155 whole entry, looked up): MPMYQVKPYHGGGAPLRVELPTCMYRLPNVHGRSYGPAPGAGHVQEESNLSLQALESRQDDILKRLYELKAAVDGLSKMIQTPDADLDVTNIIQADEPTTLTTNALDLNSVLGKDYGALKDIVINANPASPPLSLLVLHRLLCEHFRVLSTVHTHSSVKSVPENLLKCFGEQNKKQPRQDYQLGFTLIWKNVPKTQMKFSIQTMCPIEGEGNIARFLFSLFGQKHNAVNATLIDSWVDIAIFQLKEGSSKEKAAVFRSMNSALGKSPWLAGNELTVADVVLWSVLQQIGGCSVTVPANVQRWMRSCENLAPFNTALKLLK
inactive: nilotinib 0.015 | [1] -0.015 | dasatinib -0.048 | [2] -0.002 | [3] -0.007 | quisinostat -0.009 | tipifarnib -0.003 | [4] 0.045 | [5] -0.012 | [6] -0.007 | [7] -0.046 | silmitasertib 0.048 | [8] 0.017 | entospletinib -0.017
active: vorinostat -0.347

ACIN1 (UniProt E7EQT4)
inactive: nilotinib 0.033 | [1] -0.032 | dasatinib 0.043 | [2] 0.006 | [3] 0.195 | quisinostat -0.087 | tipifarnib -0.021 | [4] -0.072 | [5] 0.041 | [6] -0.039 | [7] 0.076 | vorinostat 0.079 | silmitasertib -0.013 | [8] -0.013 | entospletinib 0.021

AMMECR1 (UniProt Q9Y4X0)
Sequence of UniProt Q9Y4X0 (Q9Y4X0 whole entry, looked up): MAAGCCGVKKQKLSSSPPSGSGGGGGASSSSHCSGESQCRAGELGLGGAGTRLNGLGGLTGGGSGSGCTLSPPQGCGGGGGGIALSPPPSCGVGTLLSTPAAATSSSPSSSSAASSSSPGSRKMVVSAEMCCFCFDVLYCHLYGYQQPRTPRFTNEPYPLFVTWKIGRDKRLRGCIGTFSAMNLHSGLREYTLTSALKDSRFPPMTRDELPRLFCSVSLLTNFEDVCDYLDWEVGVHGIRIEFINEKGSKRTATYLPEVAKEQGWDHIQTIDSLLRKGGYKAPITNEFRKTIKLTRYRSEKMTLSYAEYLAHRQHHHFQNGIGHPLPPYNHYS
inactive: nilotinib -0.005 | [1] -0.025 | dasatinib -0.037 | [2] 0.017 | [3] 0.035 | quisinostat -0.054 | tipifarnib 0.022 | [4] 0.021 | [5] 0.007 | [6] -0.024 | [7] 0.004 | silmitasertib 0.003 | [8] -0.016 | entospletinib 0
active: vorinostat -0.387

AKAP8L (UniProt Q9ULX6)
Sequence of UniProt Q9ULX6 (Q9ULX6 whole entry, looked up): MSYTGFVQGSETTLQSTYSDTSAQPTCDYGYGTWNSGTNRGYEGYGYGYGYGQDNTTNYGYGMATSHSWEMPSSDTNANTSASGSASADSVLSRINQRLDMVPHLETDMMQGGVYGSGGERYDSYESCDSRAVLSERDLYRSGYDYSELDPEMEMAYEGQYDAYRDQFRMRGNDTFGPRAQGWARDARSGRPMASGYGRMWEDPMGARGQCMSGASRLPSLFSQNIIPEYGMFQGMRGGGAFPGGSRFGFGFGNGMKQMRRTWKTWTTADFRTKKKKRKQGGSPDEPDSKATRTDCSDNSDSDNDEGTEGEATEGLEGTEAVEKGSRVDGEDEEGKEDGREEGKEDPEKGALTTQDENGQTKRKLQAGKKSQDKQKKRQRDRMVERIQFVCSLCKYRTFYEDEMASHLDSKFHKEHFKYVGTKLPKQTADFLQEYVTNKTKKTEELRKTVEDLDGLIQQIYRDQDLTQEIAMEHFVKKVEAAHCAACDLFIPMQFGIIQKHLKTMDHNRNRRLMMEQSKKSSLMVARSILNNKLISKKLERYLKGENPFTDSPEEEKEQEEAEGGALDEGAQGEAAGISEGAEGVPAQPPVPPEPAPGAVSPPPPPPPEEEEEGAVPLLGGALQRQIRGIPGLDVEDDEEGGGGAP
inactive: [1] 0.022 | dasatinib -0.062 | [2] 0.016 | [3] 0.037 | quisinostat -0.024 | tipifarnib -0.011 | [4] 0.055 | [5] 0.002 | [6] 0.028 | [7] -0.045 | vorinostat -0.213 | silmitasertib -0.001 | [8] -0.078 | entospletinib -0.019
active: nilotinib -0.267
